Assay results as given in PMC5540273 (PLoS ONE, 2017).
Where two headings read alike, the source gives them in different places.

Assays:
Details in all cases: n = 1
CAMK1B = test system: CAMK1B
CAMK1D = test system: CAMK1D
CAMK1G = test system: CAMK1G
CAMK1 = test system: CAMK1
CAMK2A = test system: CAMK2A
CAMK2B = test system: CAMK2B
CAMK2D = test system: CAMK2D
CAMK2G = test system: CAMK2G
CAMK4 = test system: CAMK4
CAMKK1 = test system: CAMKK1
CAMKK2 = test system: CAMKK2
CASK = test system: CASK
CDC2L1 = test system: T1, CDC2L1
T1 construct: gene CDK11B

CDC2L2 = test system: CDC2L2
CDC2L5 = test system: T2, CDC2L5
T2 construct: gene CDK13

CDK11 = test system: T3, CDK11
T3 construct: gene CDK19

CDK2 = test system: CDK2
CDK3 = test system: CDK3
CDK4-cyclinD1 = test system: CDK4-cyclinD1
CDK4-cyclinD3 = test system: CDK4-cyclinD3
[1] = concentration: 1 μM, replicates: in singlicate
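Further: KINOMEscan kinase panel screen.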

Cc1nnc(-c2ccc3occ(-c4ccc(S(C)=O)cc4)c3c2)[nH]1 (stereo not drawn)
%Inh (CAMK1B; [1]): 1% | %Inh (CAMK1D; [1]): 15% | %Inh (CAMK1G; [1]): 23% | %Inh (CAMK1; [1]): 9% | %Inh (CAMK2A; [1]): 4% | %Inh (CAMK2B; [1]): 12% | %Inh (CAMK2D; [1]): 10% | %Inh (CAMK2G; [1]): 12% | %Inh (CAMK4; [1]): 0% | %Inh (CAMKK1; [1]): 14% | %Inh (CAMKK2; [1]): 14% | %Inh (CASK; [1]): 0% | %Inh (CDC2L1; [1]): 0% | %Inh (CDC2L2; [1]): 0% | %Inh (CDC2L5; [1]): 11% | %Inh (CDK11; [1]): 0% | %Inh (CDK2; [1]): 2% | %Inh (CDK3; [1]): 7% | %Inh (CDK4-cyclinD1; [1]): 0% | %Inh (CDK4-cyclinD3; [1]): 2%

COc1ccc(Nc2nccc(NCCNC(=O)Nc3ccccc3F)n2)cc1 [GSK1379901]
%Inh (CAMK1B; [1]): 35% | %Inh (CAMK1D; [1]): 3% | %Inh (CAMK1G; [1]): 69% | %Inh (CAMK1; [1]): 1% | %Inh (CAMK2A; [1]): 0% | %Inh (CAMK2B; [1]): 0% | %Inh (CAMK2D; [1]): 51% | %Inh (CAMK2G; [1]): 13% | %Inh (CAMK4; [1]): 0% | %Inh (CAMKK1; [1]): 0% | %Inh (CAMKK2; [1]): 0% | %Inh (CASK; [1]): 9% | %Inh (CDC2L1; [1]): 5% | %Inh (CDC2L2; [1]): 20% | %Inh (CDC2L5; [1]): 0% | %Inh (CDK11; [1]): 12% | %Inh (CDK2; [1]): 0% | %Inh (CDK3; [1]): 16% | %Inh (CDK4-cyclinD1; [1]): 0% | %Inh (CDK4-cyclinD3; [1]): 9%

Cn1ccc2ncnc(Oc3cccc(C(=O)Nc4ccccc4)c3)c21
%Inh (CAMK1B; [1]): 12% | %Inh (CAMK1D; [1]): 0% | %Inh (CAMK1G; [1]): 17% | %Inh (CAMK1; [1]): 29% | %Inh (CAMK2A; [1]): 1% | %Inh (CAMK2B; [1]): 0% | %Inh (CAMK2D; [1]): 20% | %Inh (CAMK2G; [1]): 19% | %Inh (CAMK4; [1]): 0% | %Inh (CAMKK1; [1]): 20% | %Inh (CAMKK2; [1]): 0% | %Inh (CASK; [1]): 5% | %Inh (CDC2L1; [1]): 0% | %Inh (CDC2L2; [1]): 0% | %Inh (CDC2L5; [1]): 0% | %Inh (CDK11; [1]): 0% | %Inh (CDK2; [1]): 6% | %Inh (CDK3; [1]): 1% | %Inh (CDK4-cyclinD1; [1]): 16% | %Inh (CDK4-cyclinD3; [1]): 0%

Cc1cc(N2Cc3ccccc3C2)nc(Nc2ccc(S(=O)(=O)N3CCOCC3)cc2)n1.Cl [GSK1669917]
%Inh (CAMK1B; [1]): 4% | %Inh (CAMK1D; [1]): 9% | %Inh (CAMK1G; [1]): 0% | %Inh (CAMK1; [1]): 5% | %Inh (CAMK2A; [1]): 0% | %Inh (CAMK2B; [1]): 0% | %Inh (CAMK2D; [1]): 2% | %Inh (CAMK2G; [1]): 20% | %Inh (CAMK4; [1]): 0% | %Inh (CAMKK1; [1]): 0% | %Inh (CAMKK2; [1]): 0% | %Inh (CASK; [1]): 7% | %Inh (CDC2L1; [1]): 0% | %Inh (CDC2L2; [1]): 23% | %Inh (CDC2L5; [1]): 0% | %Inh (CDK11; [1]): 0% | %Inh (CDK2; [1]): 0% | %Inh (CDK3; [1]): 0% | %Inh (CDK4-cyclinD1; [1]): 0% | %Inh (CDK4-cyclinD3; [1]): 0%

Cc1ccc(NC(=O)Nc2cccc(C(F)(F)F)c2)cc1 [GSK955403]
%Inh (CAMK1B; 1 µM): 0% | %Inh (CAMK1D; 1 µM): 25% | %Inh (CAMK1G; 1 µM): 10% | %Inh (CAMK1; 1 µM): 7% | %Inh (CAMK2A; 1 µM): 32% | %Inh (CAMK2B; 1 µM): 25% | %Inh (CAMK2D; 1 µM): 8% | %Inh (CAMK2G; 1 µM): 4% | %Inh (CAMK4; 1 µM): 5% | %Inh (CAMKK1; 1 µM): 9% | %Inh (CAMKK2; 1 µM): 19% | %Inh (CASK; 1 µM): 15% | %Inh (CDC2L1; 1 µM): 3% | %Inh (CDC2L2; 1 µM): 0% | %Inh (CDC2L5; 1 µM): 0% | %Inh (CDK11; 1 µM): 20% | %Inh (CDK2; 1 µM): 0% | %Inh (CDK3; 1 µM): 0% | %Inh (CDK4-cyclinD1; 1 µM): 0% | %Inh (CDK4-cyclinD3; 1 µM): 0%

COc1cc2ncnc(Nc3ccc4nc(-c5ccccc5)[nH]c4c3)c2cc1OC.Cl [GW282450]
%Inh (CAMK1B; [1]): 0% | %Inh (CAMK1D; [1]): 20% | %Inh (CAMK1G; [1]): 0% | %Inh (CAMK1; [1]): 29% | %Inh (CAMK2A; [1]): 0% | %Inh (CAMK2B; [1]): 0% | %Inh (CAMK2D; [1]): 1% | %Inh (CAMK2G; [1]): 24% | %Inh (CAMK4; [1]): 0% | %Inh (CAMKK1; [1]): 11% | %Inh (CAMKK2; [1]): 13% | %Inh (CASK; [1]): 25% | %Inh (CDC2L1; [1]): 0% | %Inh (CDC2L2; [1]): 16% | %Inh (CDC2L5; [1]): 0% | %Inh (CDK11; [1]): 0% | %Inh (CDK2; [1]): 0% | %Inh (CDK3; [1]): 22% | %Inh (CDK4-cyclinD1; [1]): 0% | %Inh (CDK4-cyclinD3; [1]): 0%
